The values that follow come from PubChem BioAssay.

A number with no mark means an inactive call. For part of these data: Measured potencies and affinities stand elsewhere. Activity calls are given as the source filed them. Unless noted, the rule behind the calls is not given here.

Test [1] in a line: antimalarial activity against Dd2 strain (AID 2302;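 active = growth inhibition above 50% at the single 2 µM test dose, taken to imply half-maximal potency below 2 µM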;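 note: 0% = DMSO untreated growth and 100% = chloroquine plus artemisinin killed control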). To be noted: P. falciparum Dd2 in RBCs, LDH growth readout, 72 h; at 2 µM; stronger effect = higher value.
Test [2] in a line: HepG2 cytotoxicity, primary screen, cytotoxicity control for P. falciparum antimalarial project, cell-based, ATP luminescence (AID 2303;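 active = inhibition above 50%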;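 note: 0% = DMSO wells and 100% = digitonin-killed cells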). To be noted: HepG2 viability, 24-48 h, at 10 µM, stronger effect = higher value.
The target in test [3] is L-lactate dehydrogenase (Plasmodium falciparum (isolate CDC / Honduras)) (UniProt Q27743). Put plainly: PfLDH activity inhibition – cell lysate, 3D7 strain, counter-screen for P. falciparum growth inhibition project (AID 2304).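 Note: 0% = vehicle and 100% = reference inhibitor.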 As to conditions: P. falciparum 3D7 crude extract, LDH APAD/NBT absorbance; at 2 µM; stronger effect = higher value. (A counterscreen serves to expose hits that act by an unwanted route or on another target.)

Test [4] is described as follows: inhibition of 3D7 malaria parasite growth – strain 3D7 (AID 2306).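 Note: 0% = DMSO wells and 100% = chloroquine plus artemisinin control wells.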 As to conditions: P. falciparum 3D7 erythrocytic growth, LDH absorbance, 72 h; at 2 µM; stronger effect = higher value.
Test [5] addresses Calcium-dependent protein kinase 1 (Plasmodium falciparum (isolate 3D7)) (UniProt P62344). Put plainly: PfCDPK1 kinase inhibitors, biochemical, TCAMS library (AID 1159585; cut-off not given, nearly all actives have IC50 up to about 0.98 µM;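 note: inhibitors leave more ATP so luminescence rises with inhibition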). To be noted: recombinant PfCDPK1, Kinase-Glo ATP depletion luminescence.
Test [6] addresses Plasmodium falciparum protein kinase 6 (PK6, PF3D7_1337100) (UniProt Q8IDW1). The experiment in a line: PfPK6 kinase inhibitors, biochemical, TCAMS library (AID 1159586). To be noted: recombinant PfPK6, Kinase-Glo ATP depletion luminescence.
For test [7], the target named is Protein kinase 7 (PK7), Plasmodium falciparum 3D7 (PF3D7_0213400) (UniProt Q7YTF7). Put plainly: inhibition of Plasmodium PK7 catalytic activity – biochemical, TCAMS antimalarial set, Kinase-Glo luminescence (AID 1159587). As to conditions: recombinant PfPK7, Kinase-Glo ATP depletion luminescence. On the technique in general: Kinase-Glo reads ATP consumption through a luciferase reaction.

Test [8] addresses Calcium-dependent protein kinase 4 (Plasmodium falciparum (isolate 3D7)) (UniProt Q8IBS5). The experiment in a line: PfCDPK4 kinase inhibitors, biochemical, TCAMS library (AID 1159588; cut-off not given, nearly all actives have IC50 up to about 0.91 µM). To be noted: recombinant PfCDPK4, Kinase-Glo ATP depletion luminescence.

Chain of Protein kinase 7 (PK7), Plasmodium falciparum 3D7 (PF3D7_0213400) (Q7YTF7 1-343): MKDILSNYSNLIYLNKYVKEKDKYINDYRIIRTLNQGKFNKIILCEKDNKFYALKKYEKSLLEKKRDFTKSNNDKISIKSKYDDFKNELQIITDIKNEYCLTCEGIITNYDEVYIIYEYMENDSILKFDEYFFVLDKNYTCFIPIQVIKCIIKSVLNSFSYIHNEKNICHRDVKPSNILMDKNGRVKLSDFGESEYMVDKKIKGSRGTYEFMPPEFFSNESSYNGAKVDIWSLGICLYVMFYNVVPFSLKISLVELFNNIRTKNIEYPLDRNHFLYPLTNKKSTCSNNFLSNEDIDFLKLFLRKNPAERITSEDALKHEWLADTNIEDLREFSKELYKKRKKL
Chain of Calcium-dependent protein kinase 4 (Plasmodium falciparum (isolate 3D7)) (Q8IBS5 whole entry, looked up): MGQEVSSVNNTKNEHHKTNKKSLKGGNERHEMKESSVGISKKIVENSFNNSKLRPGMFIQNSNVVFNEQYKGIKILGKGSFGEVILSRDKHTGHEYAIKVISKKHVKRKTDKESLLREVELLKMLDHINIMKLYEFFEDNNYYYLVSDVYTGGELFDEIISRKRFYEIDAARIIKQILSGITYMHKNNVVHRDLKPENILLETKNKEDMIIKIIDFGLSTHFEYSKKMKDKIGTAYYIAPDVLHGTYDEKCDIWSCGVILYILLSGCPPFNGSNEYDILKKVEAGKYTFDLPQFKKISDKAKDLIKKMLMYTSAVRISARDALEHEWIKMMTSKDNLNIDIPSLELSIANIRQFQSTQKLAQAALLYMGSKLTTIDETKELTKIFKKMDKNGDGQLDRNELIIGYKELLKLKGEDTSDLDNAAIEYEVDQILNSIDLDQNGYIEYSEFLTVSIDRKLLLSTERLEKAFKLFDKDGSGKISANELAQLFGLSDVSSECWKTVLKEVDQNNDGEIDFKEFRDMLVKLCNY
Chain of Plasmodium falciparum protein kinase 6 (PK6, PF3D7_1337100) (Q8IDW1 1-305): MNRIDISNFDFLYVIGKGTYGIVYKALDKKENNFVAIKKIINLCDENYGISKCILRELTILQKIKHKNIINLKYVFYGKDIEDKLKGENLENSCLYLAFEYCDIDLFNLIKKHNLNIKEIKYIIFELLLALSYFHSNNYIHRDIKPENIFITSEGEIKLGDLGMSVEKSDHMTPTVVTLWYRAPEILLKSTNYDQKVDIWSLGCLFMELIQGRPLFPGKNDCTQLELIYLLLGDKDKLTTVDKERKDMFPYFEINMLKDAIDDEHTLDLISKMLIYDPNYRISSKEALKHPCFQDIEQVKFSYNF
Chain of Calcium-dependent protein kinase 1 (Plasmodium falciparum (isolate 3D7)) (P62344 whole entry, looked up): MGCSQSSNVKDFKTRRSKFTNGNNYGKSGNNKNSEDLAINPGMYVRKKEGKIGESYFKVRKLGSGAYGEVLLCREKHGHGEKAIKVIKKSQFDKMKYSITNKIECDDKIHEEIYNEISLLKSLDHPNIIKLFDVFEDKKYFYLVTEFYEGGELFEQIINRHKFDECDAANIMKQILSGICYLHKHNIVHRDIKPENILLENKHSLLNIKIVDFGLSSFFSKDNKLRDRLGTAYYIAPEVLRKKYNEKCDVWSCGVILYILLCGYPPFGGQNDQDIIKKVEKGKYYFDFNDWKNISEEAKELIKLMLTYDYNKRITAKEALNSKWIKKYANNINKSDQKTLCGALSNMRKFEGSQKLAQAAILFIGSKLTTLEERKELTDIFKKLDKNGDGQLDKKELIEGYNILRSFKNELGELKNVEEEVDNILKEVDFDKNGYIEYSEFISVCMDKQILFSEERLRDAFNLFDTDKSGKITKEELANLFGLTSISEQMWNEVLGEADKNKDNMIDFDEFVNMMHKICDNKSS
Chain of L-lactate dehydrogenase (Plasmodium falciparum (isolate CDC / Honduras)) (Q27743 whole entry, looked up): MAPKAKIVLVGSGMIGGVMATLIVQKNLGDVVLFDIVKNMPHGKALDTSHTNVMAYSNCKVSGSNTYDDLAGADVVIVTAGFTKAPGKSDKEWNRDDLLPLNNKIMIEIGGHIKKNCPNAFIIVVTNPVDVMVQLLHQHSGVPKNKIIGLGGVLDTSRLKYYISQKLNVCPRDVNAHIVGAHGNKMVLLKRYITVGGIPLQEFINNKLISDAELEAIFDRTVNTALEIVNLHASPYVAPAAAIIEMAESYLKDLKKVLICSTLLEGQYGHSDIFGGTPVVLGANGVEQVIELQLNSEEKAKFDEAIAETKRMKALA

A word on the inhibition: it is the relative decrease from the control value, in per cent. Consider `COc1ccc2nc(C)cc(NC3Cc4ccccc4C3)c2c1`, for which the figures for the growth inhibition in test [1] and in test [4] were 13% and 98% (active), respectively. For the same compound, the inhibition is 20% in test [2] and 5% in test [3]. The result in test [5], in test [6], in test [7] and in test [8] was inactive.

As for `O=C(O)C[C@H](NC(=O)[C@@H]1CCCN1C(=O)c1cccc(-c2ccc(Cl)c(Cl)c2)c1)C(=O)O`, the growth inhibition in test [1] was 0%; in test [4], 84% (active). Also, the inhibition is -1% in test [2] and 0% in test [3]. Moreover, the result in test [5], in test [6], in test [7] and in test [8] was inactive.

Turning to `CN1CCN(CCNc2c3ccccc3nc3c2ccc2ccccc23)CC1`, the results for the growth inhibition in test [1] and in test [4] were 66% (active) and 101% (active), respectively. Also, the values for the inhibition in test [2] and in test [3] were 76% (active) and -6%, respectively. Besides, the result in test [5], in test [6], in test [7] and in test [8] was inactive.

Regarding `CCN(CC)CCN(Cc1ccc(-c2ccc(C(F)(F)F)cc2)cc1)C(=O)Cn1c(CCc2cccc(F)c2F)cc(=O)c(C)c1C`, the growth inhibition in test [1] was 87% (active); in test [4], 97% (active). Moreover, the inhibition in test [2] is 35%; in test [3], -4%. Besides, the result in test [5], in test [6], in test [7] and in test [8] was inactive.

As to `CCC(=O)N(c1ccccc1)C1CCN(CCCC(NC(=O)c2cc(C(F)(F)F)cc(C(F)(F)F)c2)c2ccc(Cl)c(Cl)c2)CC1` (stereo not drawn), the growth inhibition is 57% (active) in test [1] and 96% (active) in test [4]. Further, the inhibition in test [2] is 24%; in test [3], 0%. Also, the outcome in test [5], in test [6], in test [7] and in test [8] was inactive.

With `Cc1ccc(-c2nnc(Nc3ccc(CC(N)=O)cc3)c3ccccc23)cc1S(=O)(=O)NCC1CCCO1` (stereo not drawn), the results for the growth inhibition in test [1] and in test [4] were 64% (active) and 83% (active), respectively. For the same compound, the inhibition in test [2] is -6%; in test [3] it was 6%. Besides, the outcome in test [5], in test [6], in test [7] and in test [8] was inactive.

For the compound `O=C(Cc1ccc(-c2ccccc2)cc1)N[C@H]1CCN(Cc2ccc(OCCCN3CCCCC3)cc2)C1`, the figures for the growth inhibition in test [1] and in test [4] were 27% and 99% (active), respectively. Moreover, the inhibition in test [2] was 36%; in test [3], 0%. In addition, the outcome in test [5], in test [6], in test [7] and in test [8] was inactive.

As for `CCOC(=O)c1cn(CC)c2cc(O[C@@H]3CCN(C(=O)OC(C)(C)C)C3)ccc2c1=O`, the growth inhibition in test [1] was 94% (active); in test [4], 97% (active). For the same compound, the inhibition in test [2] is 13%; in test [3], -8%. The result in test [5], in test [6], in test [7] and in test [8] was inactive.

For `CC1(C)CN(CCC2CCC(NC(=O)/C=C/c3ccccc3F)CC2)Cc2ccc(C#N)cc21` (stereo not drawn), the growth inhibition is 82% (active) in test [1] and 89% (active) in test [4]. Besides, the results for the inhibition in test [2] and in test [3] were -1% and -3%, respectively. Also, the result in test [5], in test [6], in test [7] and in test [8] was inactive.

Regarding `O=C(Nc1ccc(OC2CCN(Cc3ccc(F)cc3)C2)cc1)c1ccco1` (stereo not drawn), the values for the growth inhibition in test [1] and in test [4] were 69% (active) and 88% (active), respectively. The inhibition is -3% in test [2] and -1% in test [3]. For the same compound, the result in test [5], in test [6], in test [7] and in test [8] was inactive.

Consider `COCCCNC(=O)C1CCN(C(c2ccc(Cl)cc2)c2ccc(Cl)cc2)CC1`, for which the figures for the growth inhibition in test [1] and in test [4] were 63% (active) and 91% (active), respectively. Further, the inhibition in test [2] was 5%; in test [3] it was 0%. Besides, the result in test [5], in test [6], in test [7] and in test [8] was inactive.

In the case of `O=C(Nc1cccc(-c2cccc(-c3nc4ccc(C(F)(F)F)cc4[nH]3)c2)c1)c1ccncc1`, the growth inhibition in test [1] is 61% (active); in test [4] it was 101% (active). The results for the inhibition in test [2] and in test [3] were 52% (active) and 4%, respectively. In addition, the outcome in test [5], in test [6], in test [7] and in test [8] was inactive.

As for `CN(N=Cc1ccccc1)C(N)=NCCCC#Cc1cccc(CN2CCCC2)c1`, the results for the growth inhibition in test [1] and in test [4] were 3% and 89% (active), respectively. The values for the inhibition in test [2] and in test [3] were 16% and -2%, respectively. Moreover, the result in test [5], in test [6], in test [7] and in test [8] was inactive.

In the case of `Cn1cncc1C(=O)Nc1ccc(-c2cccc(-c3nc4ccc(F)cc4[nH]3)c2)cc1`, the growth inhibition in test [1] is 23%; in test [4] it was 102% (active). Besides, the inhibition in test [2] is 5%; in test [3] it was 2%. The outcome in test [5], in test [6], in test [7] and in test [8] was inactive.

For `CC(C)COc1ccc(Cl)cc1Cc1nc(-c2nc3c(CN4CCN(C)CC4)cccc3[nH]2)cs1`, the values for the growth inhibition in test [1] and in test [4] were 30% and 99% (active), respectively. Moreover, the inhibition in test [2] is 15%; in test [3], -2%. Further, the result in test [5], in test [6], in test [7] and in test [8] was inactive.

Consider `O=C(Cc1ccc([N+](=O)[O-])cc1)N1CCc2cc3nccc(N4CCN5CCC[C@H]5C4)c3cc21`, for which the growth inhibition in test [1] was 7%; in test [4] it was 95% (active). The inhibition in test [2] is -7%; in test [3], -4%. For the same compound, the outcome in test [5], in test [6], in test [7] and in test [8] was inactive.

Regarding `COc1cc(C(=O)Nc2cccc(-c3cn4cccc(C)c4n3)c2)cc(OC)c1OC`, the growth inhibition in test [1] was 77% (active); in test [4], 99% (active). Besides, the inhibition was -3% in test [2] and -1% in test [3]. The outcome in test [5], in test [6], in test [7] and in test [8] was inactive.

Take `O=S(=O)(Nc1ccc(CCN2CCCCC2CCN2CCCC2)cc1)c1cccc2cccnc12` (stereo not drawn): the growth inhibition is 0% in test [1] and 100% (active) in test [4]. For the same compound, the figures for the inhibition in test [2] and in test [3] were 20% and 1%, respectively. For the same compound, the outcome in test [5], in test [6], in test [7] and in test [8] was inactive.

With `CC1(C)N=C(N)N=C(N)N1OCCCc1ccccc1`, the growth inhibition is 94% (active) in test [1] and 96% (active) in test [4]. Also, the inhibition in test [2] is 64% (active); in test [3], 1%. Further, the outcome in test [5], in test [6], in test [7] and in test [8] was inactive.

On to `COc1ccc(CN2C(=S)N(Cc3ccccc3)C(=O)C2CC(=O)Nc2ccccc2)cc1OC` (stereo not drawn), for which the growth inhibition in test [1] was 73% (active); in test [4], 96% (active). The inhibition in test [2] is 6%; in test [3] it was -2%. In addition, the result in test [5], in test [6], in test [7] and in test [8] was inactive.

As for `Cc1cc(NN=Cc2ccccn2)c2cc(C(F)(F)F)ccc2n1`, the growth inhibition in test [1] is 100% (active); in test [4], 102% (active). Also, the inhibition is -10% in test [2] and -4% in test [3]. For the same compound, the result in test [5], in test [6], in test [7] and in test [8] was inactive.
